High-throughput results as filed in PubChem BioAssay.
PostGolgi ctrl = growth of the yeast control strain, post-Golgi counter-screen. inhibition, % at 10 µM. hit rate 5% among 98,000. AID 738. efflux-deficient yeast background strain, growth absorbance A615, 16 h
PostGolgi yeast = growth inhibition of a yeast mutant, post-Golgi transport screen; post-Golgi transport phenotypic cell assay; inhibition, % at 10 µM; hit rate 0.9% among 98,000; AID 739;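 note: yeast cells grown in 1536-well plates; yeast grown about 18 h at 30C before absorbance read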
CYP2C9 inhib = inhibitors of human CYP2C9; CYP2C9 Supersomes, luciferin-H conversion, luminescence; AID 777; P11712; inhibition, % at 5 µM; hit rate 20% among 96,000;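 active = blocking of liver enzyme CYP2C9 beyond about 50% at 5 µM, limit read from the data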
CYP2C19 act = cytochrome P450 2C19 (human) activation; recombinant CYP2C19, luciferin-H EGE luminescence; hits give high values; 0 = fully inhibited enzyme, 1 = untreated enzyme; 96,000 tested, under 10 active; activation factor at 5 µM; P33261;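 active = activation factor of at least 2 at 5 µM in the primary screen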;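 note: 0 = wells with 2.5 mM tranylcypromine and 1 = vehicle-only wells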
Target sequence (P33261 whole entry, looked up): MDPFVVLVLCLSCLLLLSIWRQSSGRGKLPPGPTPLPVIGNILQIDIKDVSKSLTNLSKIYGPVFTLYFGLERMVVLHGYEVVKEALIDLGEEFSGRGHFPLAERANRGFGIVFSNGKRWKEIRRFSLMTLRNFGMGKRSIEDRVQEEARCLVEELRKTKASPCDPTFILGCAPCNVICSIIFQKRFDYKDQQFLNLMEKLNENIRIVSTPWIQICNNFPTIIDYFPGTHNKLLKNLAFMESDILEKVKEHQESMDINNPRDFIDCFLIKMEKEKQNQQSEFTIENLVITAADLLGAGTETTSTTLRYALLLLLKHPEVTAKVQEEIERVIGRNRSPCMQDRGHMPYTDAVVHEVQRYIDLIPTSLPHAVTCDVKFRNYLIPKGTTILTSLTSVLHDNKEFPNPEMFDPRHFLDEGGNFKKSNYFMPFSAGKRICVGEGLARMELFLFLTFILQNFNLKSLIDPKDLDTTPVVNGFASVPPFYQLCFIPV
CYP2C9 act = CYP2C9 (human) activation; hit rate 1.4% among 96,000; AID 1024; P11712; activation factor at 5 µM; recombinant CYP2C9, luciferin-H conversion, luminescence; hits give high values; factor 1 = untreated enzyme, 0 = blocked;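 active = activation factor of 2 or more for CYP2C9 at a 5 µM dose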;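 note: 0 = sulfaphenazole-blocked wells and 1 = vehicle-only wells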
CYP2C19 inh = inhibitors of human CYP2C19 | CYP2C19 Supersomes, luciferin-H EGE luminescence, 30 min | inhibition, % at 5 µM | hit rate 21% among 96,000 | AID 778;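 active = CYP2C19 inhibition above a set limit at 5 µM in the primary screen, cut at about 50% in these data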;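 note: plate controls were negative control wells for no effect and 2.5 mM tranylcypromine positive control for full effect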
* hit, by the source's call; . = no result given. Hits are enriched below; roughly 32% of the tested compounds scored in any of these assays. Cut-off read from the data, not from the text of the source, unless noted: active = inhibition above about 30%; inactive = the rest.

SMILES	PostGolgi ctrl	PostGolgi yeast	CYP2C9 inhib	CYP2C19 act	CYP2C9 act	CYP2C19 inh
COC(=O)c1cccc(CSc2nnc(C)s2)c1	2	20	6	0.4	0.9	62*
O=C(O)CNC(=O)c1ccc(S(=O)(=O)N2CCOCC2)cc1	-8	-2	-2	1	1	1
COc1cc(OC)c(OC)cc1CN1CCc2ccccc2C1	0	1	6	0.5	0.9	52*
CCCS(=O)(=O)N1CCCC(C(=O)N2CCC(Cc3ccccc3)CC2)C1 (stereo unspecified)	5	-13	51*	0.3	0.5	69*
COC(=O)C1=C(C)N=c2s/c(=C/c3ccoc3)c(=O)n2C1c1ccccc1 (stereo unspecified)	59*	6	27	0.8	0.7	18
Cc1cccc2cc(C(c3nnnn3CC3CCCO3)N3CCOCC3)c(=O)[nH]c12 (stereo unspecified)	5	1	-4	1	1	-4
Cc1ccc(S(=O)(=O)N2CCOCC2)cc1C(=O)Nc1ccc(-c2cn3ccsc3n2)cc1	2	-14	32	0.7	0.7	33
CCCCN(CCCC)C(=O)c1nsnc1-c1ccccc1O	13	-4	43	0.6	0.6	37
COc1cc([C@H]2[C@@H]3CCCC[C@]3(O)CCN2CC(=O)Nc2ccc(C)cc2C)ccc1O	-3	1	32	0.8	0.7	17
CCN1CCN(S(=O)(=O)c2ccc3c(c2)OCCO3)CC1	3	-4	-6	0.8	1.1	17
COc1ccccc1CN(C)C(=O)c1ccc2c(c1)NC(=O)CS2	-1	0	-94	0.1	1.9	93*
N#Cc1c(N)nc2c(c1-c1ccccc1)CCCC2	12	-2	-25	0.9	1.2	14
CCOC(=O)c1[nH]nc2c1C(=O)N(Cc1ccccc1)C2=O	14	5	20	0.7	0.8	34
COC(=O)c1cc(Cl)c(NC(=O)/C=C/c2ccc(OC)c(OC)c2)cc1OC	2	2	15	0.9	0.9	11
O=C(NCc1ccccc1)N(Cc1cc2cc3c(cc2[nH]c1=O)OCO3)CC1CCCO1 (stereo unspecified)	-8	6	0	0.9	1	8
O=C1c2ccccc2C(=O)C12Cc1ccccc1N1CCN(c3ccccc3)CC12 (stereo unspecified)	25	-5	76*	0.4	0.2	56*
O=C(Nc1ccc2c(c1)OCO2)c1cnn2cccnc12	-2	5	9	0.9	0.9	9
O=C(NCc1cccnc1)c1sc2ccccc2c1Cl	2	-2	33	0.1	0.7	88*
COc1ccc2cc(Br)ccc2c1CC(=O)NC1CC(C)(C)NC(C)(C)C1	4	2	13	0.8	0.9	17
CCOC(=O)C1=C(CC)OC(N)=C(C#N)C1c1cc(OC)ccc1OC (stereo unspecified)	6	-3	98*	0.2	0	82*
Cc1ccc(S(=O)(=O)NC(C(=O)OCC(=O)NC2CCS(=O)(=O)C2)C(C)C)cc1 (stereo unspecified)	-3	0	3	1	1	-3
COCC(=O)N(Cc1cc2cc(OC)ccc2[nH]c1=O)c1ccc(C)cc1	5	6	59*	0.6	0.4	36
CCOc1ccc(S(=O)(=O)Nc2ccccc2C(=O)NCc2ccco2)cc1	18	3	70*	0	0.3	100*
CCCCn1nnnc1SCC(=O)N1CCCC1	2	-2	-9	1	1.1	1
CCOC(=O)C1CCCN(C(=O)c2cc(-c3ccccc3)on2)C1 (stereo unspecified)	1	-3	-155	0.8	2.5*	17
SMILES	PostGolgi ctrl	PostGolgi yeast	CYP2C9 inhib	CYP2C19 act	CYP2C9 act	CYP2C19 inh
Cc1ccc(C)c(N(C(=O)CCC(=O)Nc2cc(C)on2)C(C(=O)NC2CCCC2)c2ccco2)c1 (stereo unspecified)	-7	-8	20	0.5	0.8	54*
CCCc1cc(Nc2cccc(OCC)c2)n2ncnc2n1	9	-5	48	0.8	0.5	19
C=CCN(c1ccc(C(=O)N2CCCC2)cc1)S(C)(=O)=O	39*	5	4	0.9	1	7
Cc1ccc(Cn2nnc3c(=O)n(Cc4ccccc4C)cnc32)cc1	4	-1	-62	1	1.6	0
CCOC1=NC(C(=O)O)c2ccccc2/C(=C(/C)Cl)N1 (stereo unspecified)	5	1	22	0.7	0.8	30
O=C(CSCc1ccc(Cl)cc1)NCc1ccc2c(c1)OCO2	11	10	100*	0.7	0	32
COc1ccc(CN(CCCN2CCOCC2)C(=O)Nc2ccccc2)cc1OC	1	-2	57*	0.8	0.4	25
O=c1cc(N2CCCCC2)c(-c2ccccc2)nn1Cc1ccccc1Cl	44*	-4	48	0.7	0.5	32
Cc1ccc(C(C2C(=O)CC(C)(C)CC2=O)C2C(=O)CC(C)(C)CC2=O)s1	-10	-6	0	0.8	1	19
CCOC(=O)c1ccc(Oc2nc(NC(C)(C)C)nc(N(C)C)n2)cc1	13	-12	88*	0.2	0.1	84*
Cc1snc(S(=O)(=O)/C(C#N)=N\Nc2ccccc2)c1C#N	-3	15	92*	0.7	0.1	30
Fc1cccc(Cl)c1CSc1nnc(COc2cccc3cccnc23)o1	62*	4	-23	0	1.2	96*
O=C(c1cc(-c2cccs2)on1)N1CCN(c2ccccc2)CC1	14	5	72*	0.4	0.3	63*
COc1ccc(C(=O)c2cnc3cc4c(cc3c2C)OCO4)cc1	11	1	65*	0.1	0.4	95*
COc1ccc(C2Nc3ccccc3C(=O)N2Cc2ccco2)cc1COc1ccc(NC(C)=O)cc1 (stereo unspecified)	22	27	100*	0.2	0	85*
O=C1NCCCC2c3c(cc(Br)c(O)c3Br)OC12N1CCCCC1 (stereo unspecified)	12	-4	44	0	0.6	97*
Cc1oc2c(c1C(=O)c1ccccc1)C(=O)C(=O)c1ccccc1-2	43*	27	90*	0.1	0.1	92*
O=C(Cc1cn2ccsc2n1)Nc1ccccc1Oc1ccccc1	2	4	70*	0.2	0.3	80*
CC(C)Cn1c(CN2CCN(c3ccccc3F)CC2)nc2c1c(=O)[nH]c(=O)n2C	16	-2	.	.	.	.
Cc1cccc(C(=O)OCc2cnc(Cl)s2)c1	-6	10	0	0.8	1	17
CC(=O)C1=C(O)C(=O)N(CCN(C)C)C1c1ccc(Cl)cc1 (stereo unspecified)	8	-8	-13	1.1	1.1	-9
COc1ccc(CNC(=O)c2cc(-c3cccs3)on2)cc1	-1	-11	47	0.7	0.5	29
O=C(Nc1ccc2c(c1)OCO2)c1nn(-c2ccccc2)c(=O)c2ccccc12	26	4	16	1	0.8	3
COC(=O)C1=C(CSc2nc3ccccc3o2)NC(=O)NC1c1cc(C)ccc1C (stereo unspecified)	49*	-1	78*	0.2	0.2	77*
CCCCN(CCCNC(=O)c1ccc2nc(N3CCOCC3)sc2c1)Cc1ccccc1	-3	2	0	0.9	1	8
Cc1c(Br)c([N+](=O)[O-])nn1C(C)C(=O)N1CCCc2ccccc21 (stereo unspecified)	6	-1	41	0.4	0.6	58*
